Mdm2 MdmX PPI – inhibitors of human Mdm2/MdmX interaction; inhibition, % at 8 µM; O15151+Q00987; AID 485346; hit rate 3% among 330,000; SaOS-2 split-luciferase Mdm2/MdmX complementation, luminescence;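 active = inhibition of at least 50% at 8 µM in the primary screen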
HSP90 refold inh – blocks HSP90-mediated luciferase refolding in reticulocyte lysate; inhibition, % at 5.6 µM; Rabbit reticulocyte lysate, luciferase refolding luminescence, 3 h; hit rate 0.91% among 290,000; AID 1789;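 active = inhibition above the screen-wide mean plus 3 SD, computed separately per campaign, cut at about 16% in these data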;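 also: 0% = DMSO wells and 100% = 60 µM geldanamycin wells; inhibitors lower the luminescence because luciferase stays unfolded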
Peg3 prom inh-1 – inhibitors of Peg3 promoter; inhibition, % at 20 µM; hit rate 1.7% among 360,000; HeLa PEG-Prom luciferase reporter, luminescence, overnight;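 active = inhibition of at least 50% at 20 µM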
KKLEB cytotox – counter-screen for CF NF-kB inhibitors: cytotoxicity | KKLEB CF airway cells viability, ATPlite luminescence, overnight; active compounds read low; cells stimulated with P. aeruginosa culture filtrate | activity change (cytotoxicity), % at 5 µM | hit rate 0.36% among 360,000;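 active = corrected activity change at or below -50% at 5 µM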
LGR2 antag – inhibitors of bursicon-induced Drosophila LGR2 receptor cAMP signaling. HEK293 LGR2, CRE-luciferase, bursicon-stimulated, 4 h. hit rate 0.35% among 380,000. inhibition, % at 9.99 µM;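 active = drop in luminescence signal, shown as inhibition above about 50% in the replicate tests, limit read from the data, passing the limit was not always enough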;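 also: agonist challenge used bursicon conditioned medium at about half maximal strength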
CF NFkB block – cystic fibrosis NF-kB activation inhibition; KKLEB NF-kB-GFP reporter, PAF-induced, GFP fluorescence overnight; inhibition, % at 5 µM; hit rate 0.86% among 360,000;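 active = at least 50% inhibition at 5 µM, scaled per plate between neutral and stimulator controls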;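 also: PAF is a Pseudomonas aeruginosa culture filtrate used as stimulus; plate controls were PAF-stimulated DMSO wells for no effect and unstimulated DMSO wells for full effect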
Mdm2-MdmX conf – confirmation of human Mdm2/MdmX interaction inhibitors; shares compounds with Mdm2 MdmX PPI; Mdm2-MdmX binding, luminescent assay; inhibition, % at 8 µM; hit rate 55% among 10,000; AID 489028
Full FLuc ctr – full-length luciferase inhibition in Mdm2/MdmX counter-screen; shares compounds with Mdm2 MdmX PPI; SaOS-2 full-length luciferase counterscreen, luminescence; inhibition, % at 8 µM; hit rate 77% among 6,200; AID 504607;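 active = mean inhibition at 8 µM reaching about 37%, which flags the compound as non-specific, limit read from the data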;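 also: p53-null SaOS-2 cells with luciferase driven by a doxycycline-inducible promoter; compound on cells about two nights before reading with doxycycline added after day one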
Peg3 prom inh-2 – confirmation of Peg3 promoter inhibitors; hit rate 84% among 1,300; inhibition, % at 20 µM; AID 602417; HeLa PEG-Prom luciferase reporter, luminescence, overnight; shares compounds with Peg3 prom inh-1;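 active = at 20 µM dose, 40% or more inhibition averaged across four replicates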
CF NFkB inh conf – CF NF-kB inhibition confirmation, single concentration; shares compounds with CF NFkB block; KKLEB CF airway cells, PAF-induced NF-kB-GFP fluorescence, overnight; inhibition, % at 5 µM; hit rate 64% among 1,300; AID 602472;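 also: stimulus PAF is a Pseudomonas aeruginosa filtrate and not platelet activating factor; plate controls were DMSO wells with stimulus for no effect and unstimulated DMSO wells for full effect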
An asterisk follows results filed as active; nt = no result given. Most compounds without a hit are left out; they make up all but 3.6% or so of the library. Rule as the data show it, unless noted: active = inhibition above about 40%; inactive = the rest.

SMILES	Mdm2 MdmX PPI	HSP90 refold inh	Peg3 prom inh-1	KKLEB cytotox	LGR2 antag	CF NFkB block	Mdm2-MdmX conf	Full FLuc ctr	CF NFkB inh conf	others
CC(C)(C)C(=O)/C(=C/c1ccncc1)n1cncn1	100*	0	101*	-10	79*	75*	100*	51*	83*
O=C(CCS(=O)(=O)c1ccccc1)N(CCCN1CCOCC1)c1nc2c(F)cccc2s1	79*	nt	104*	-39	-31	94*	58*	38*	71*
COc1ccc(NC(=O)Nc2ccc3c(c2)CC(=O)N([C@H](C)CO)C[C@H](C)[C@H](CN(C)C(=O)Nc2ccccc2)O3)cc1	nt	nt	nt	nt	-20	nt	nt	nt	nt
O=[N+]([O-])c1ccc(Oc2ccc(F)cc2)c2ccncc12	60*	3	21	-24	nt	59*	56*	23	63*
Nc1ncnc(NCc2ccc(F)cc2)c1[N+](=O)[O-]	69*	2	-6	-24	3	64*	62*	27	64*
COc1ccc(C)c2sc(N(CCN(C)C)C(=O)/C=C/c3cccs3)nc12	65*	-1	50*	-35	47	56*	27	nt	9
Cc1oc(-c2ccccc2Cl)nc1CSCC(=O)NC1CCCC1	31	-1	11	0	nt	9	nt	nt	nt
Nc1nnc(CC(=O)N/N=C/c2ccc(-c3ccccc3Cl)o2)s1	18	2	-30	-8	2	3	nt	nt	nt
Cn1c(=O)cc(SCC(=O)NCc2ccco2)c2ccccc21	-16	2	6	2	nt	-9	nt	nt	nt
COc1ccc(-c2cc(C(=O)N3CCN(c4ncccn4)CC3)c3ccccc3n2)cc1	22	nt	-67	-28	-69	-3	nt	nt	nt
CC(C)CN=C(NS(=O)(=O)c1ccccc1)C(Cl)(Cl)Cl	88*	-6	99*	-23	94*	88*	81*	36	93*
COc1ccc(-c2cc(C(=O)Nc3ccccc3N3CCOCC3)c3ccccc3n2)cc1OC	53*	3	58*	-11	32	18	58*	75*	nt	Peg3 prom inh-2=62*
O=C(C1CC1)N1CC2(C1)[C@H](c1ccccc1)[C@@H](CO)N2Cc1cncnc1	nt	nt	nt	nt	-1	nt	nt	nt	nt
CC(C)Nc1ncnc2ccc(Br)cc12	67*	4	26	-7	25	70*	68*	25	85*
N#C[C@H]1[C@H](c2ccccc2C2=CCCC2)[C@@H](CO)N1C(=O)C1CCOCC1	nt	nt	nt	nt	17	nt	nt	nt	nt
Cc1cc(C)c2nc(NNC(=O)c3ccc(S(=O)(=O)N4CC(C)CC(C)C4)cc3)sc2c1 (stereo unspecified)	84*	6	94*	-4	nt	9	70*	23	nt	Peg3 prom inh-2=99*
O=C(C[C@H]1C[C@H](C(=O)N2CCCCC2)[C@@]2(CCc3ccccc3)c3[nH]c4ccc(Cl)cc4c3CCN2C1=O)NCCc1ccccn1	26	nt	69*	2	nt	35	nt	nt	nt	Peg3 prom inh-2=88*
COc1cccc(NC(=O)CN(C)C(=O)c2cc(-c3ccc(F)cc3)nc3ccccc23)c1	62*	nt	63*	-19	-1	1	34	nt	nt	Peg3 prom inh-2=73*
COc1ccccc1CNC(=O)C[C@@H]1C[C@H]2c3cc(NC(=O)C4CCOCC4)ccc3O[C@H]2[C@@H](CO)O1	nt	nt	nt	nt	-17	nt	nt	nt	nt
COc1ccc(S(=O)(=O)Nc2ccc3c(c2)CC(=O)N([C@H](C)CO)C[C@H](C)[C@H](CN(C)Cc2ccc(C(=O)O)cc2)O3)cc1	nt	nt	nt	nt	-11	nt	nt	nt	nt
CCNC(=O)C[C@@H]1CC[C@@H](NS(=O)(=O)c2ccc(C)cc2)[C@H](CO)O1	nt	nt	nt	nt	5	nt	nt	nt	nt
CCC(C(=O)Nc1cc(Cl)c(OC)cc1OC)c1ccccc1 (stereo unspecified)	-20	4	10	-3	6	2	nt	nt	nt
CC(=O)c1cccc(NC(=O)Nc2cccnc2)c1	54*	-2	-19	-5	nt	57*	50*	28	77*
COc1cc(-c2cc(C(=O)Nc3ccc(S(=O)(=O)NCc4ccco4)cc3)c3ccccc3n2)cc(OC)c1OC	63*	-6	58*	8	24	64*	77*	50*	98*
COc1cc(/C=C/C(=O)N2CCC=CC2=O)cc(OC)c1OC	100*	nt	104*	16	100*	81*	63*	27	33	Peg3 prom inh-2=94*
SMILES	Mdm2 MdmX PPI	HSP90 refold inh	Peg3 prom inh-1	KKLEB cytotox	LGR2 antag	CF NFkB block	Mdm2-MdmX conf	Full FLuc ctr	CF NFkB inh conf	others
COc1ccc2cc(C(N)=O)c(=Nc3ccccc3)oc2c1	-5	0	-231	0	-63	30	nt	nt	nt
CCOC(=O)c1ccc(NC(=O)c2c(N)n(Cc3ccccc3)c(=O)[nH]c2=O)cc1	96*	nt	10	-48	-4	58*	31	nt	33
O=C(Nc1ccc(-c2nc3ncccc3o2)cc1)c1ccc([N+](=O)[O-])o1	55*	2	100*	-44	-6	86*	49*	54*	-121	Peg3 prom inh-2=33
O=C(Nc1cccc(S(=O)(=O)N2CCCCC2)c1)Nc1ccc(Cl)cc1Cl	88*	-4	52*	-46	39	58*	40	nt	67*
C(=N\Nc1nc2ccccc2[nH]1)/c1ccc2c(c1)OCCO2	-75	5	-131	0	26	-5	nt	nt	nt
COc1ccc(NC(=O)NC2CCCc3ccccc32)cc1OC (stereo unspecified)	10	-6	11	6	-9	4	nt	nt	nt
Cc1cnc(NC(=O)C2CC(=O)N(c3cccc(Cl)c3)C2)s1 (stereo unspecified)	93*	0	107*	16	79*	78*	89*	82*	86*	Peg3 prom inh-2=94*
CC1CC(C)CN(CCCNC(=O)c2cc3c(s2)-c2ccccc2OC3)C1 (stereo unspecified)	38	-2	44	-11	0	17	nt	nt	nt
CN1c2ccc(-c3ccccc3F)cc2[C@H]2[C@H](CCN2S(=O)(=O)c2ccccc2)[C@@H]1CO	nt	nt	nt	nt	16	nt	nt	nt	nt
COc1ccc(-c2cc3c(=O)n(CC(=O)NCc4cccnc4)nc(C)n3n2)cc1	-25	-4	-39	4	-8	1	nt	nt	nt
Cc1ccc2c(c1)C(=O)C(=O)N2Cc1ccc(C(F)(F)F)cc1	72*	nt	3	-18	15	55*	14	nt	72*
CS(=O)(=O)N1CCCCN2[C@H](C1)[C@@H](c1ccc(-c3cccc(C#N)c3)cc1)[C@@H]2CO	nt	nt	nt	nt	-9	nt	nt	nt	nt
CCCC1/C(=N/O)CC(c2ccccc2)NC1c1ccccc1 (stereo unspecified)	59*	0	60*	-3	14	75*	62*	64*	60*
CC(=O)c1sc(NC(=O)CCS(=O)(=O)c2ccc(Cl)cc2)nc1C	51*	nt	35	4	-6	56*	52*	69*	40*

Compound activity as filed in PubChem.
